Experimental findings from PubChem BioAssay (NCI) are described below.

This is part of a sample that, as a whole, favours compounds with a hit. Of some 83,000 tested, about 20% had one in any assay.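 Values shown are percent growth following 48 h exposure of cells in 96-well plates to a single concentration of compound; below 10 was considered active.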 Unmarked numbers belong to inactive results. Active and inactive are the calls of the source.

Common to all, as to test: NCI-60 one-dose screen, 48 h (100 = growth as untreated, 0 = no growth, -100 = all killed)
Common to all, as to settings: 10 µM

In experiment [1] the test system is SR leukemia.
The subject of experiment [2] is RPMI-8226 leukemia.
Experiment [3] relates to OVCAR-8 ovarian.
Experiment [4] relates to OVCAR-5 ovarian.
The test system of experiment [5] is OVCAR-4 ovarian.
In experiment [6] the test system is SK-OV-3 ovarian.
Experiment [7] deals with IGROV1 ovarian.
Experiment [8] has as its system OVCAR-3 ovarian.
Experiment [9] relates to NCI/ADR-RES ovarian.
The subject of experiment [10] is HS 578T breast.

Regarding `COc1cccc(COc2ccc(/C=C3\Oc4cc(O)ccc4C3=O)cc2)c1`, the growth in experiment [1] is 21.4%; in [2] it was 32.1%; in experiment [3] it was 23.6%; in experiment [4] it was 77.6%; in experiment [5], -9.02% (active); in experiment [6] it was 77.4%. Also, the growth in [7] is 53.7%; in [8], 24.9%; in experiment [9], 24.8%.

For `COc1ccc(C(=O)/C=C/c2cc(F)cc(C(F)(F)F)c2)cc1S(N)(=O)=O`, the growth in experiment [1] was 3.04% (active); in experiment [2] it was 2.99% (active); in [3], -44.1% (active); in experiment [4], -59.9% (active); in experiment [5], -98% (active); in experiment [6], 42.1%. The growth in [7] is -53.6% (active); in experiment [8], -95.3% (active); in experiment [10] it was -25.7% (active); in experiment [9], 5.77% (active).

Turning to `O=S(=O)(Nc1ncccn1)c1ccc(-n2c(-c3ccccc3)nc(-c3ccccc3)c2-c2ccccc2)cc1`, the growth in experiment [1] was 81.8%; in [2], 71.1%; in experiment [3], 97.4%; in experiment [4], 104%; in experiment [5] it was 94.1%; in experiment [6], 101%. The growth was 103% in [7], 113% in experiment [8], 81% in experiment [10] and 95.3% in experiment [9].

In the case of `COc1cc(/C=C/C(=O)c2ccc(S(=O)(=O)NCCNc3nc(Nc4ccc(F)cc4)nc(N(C)C)n3)cc2)cc(OC)c1OC`, the growth in experiment [1] is 3.14% (active); in experiment [2], 7.35% (active); in experiment [3], -65% (active); in experiment [5] it was 22.8%; in experiment [6], 109%; in experiment [7], -48.9% (active). Further, the growth is -88.1% (active) in experiment [8] and 67.3% in experiment [10].

`COc1cc2c3c(n(CCCNCCO)c(=O)c2cc1OC)-c1nc2c(cc1C3=O)OCO2`: the growth was 1.88% (active) in [1]; 3.98% (active) in experiment [2]; -69.3% (active) in experiment [3]; -3.64% (active) in experiment [4]; 26.1% in experiment [5]; 12.4% in [7]. Further, the results for the growth in experiment [8], in experiment [10] and in experiment [9] were -68.5% (active), 65.6% and 84.1%, respectively.

With `CN(C)c1ccc(/C=C/c2nc3ccccc3c(=O)n2CC(=O)Nc2ccc(Cl)cc2)cc1`, the growth was 81.2% in experiment [1]; 88.1% in experiment [2]; 2.8% (active) in experiment [3]; 75.4% in experiment [4]; 7.27% (active) in [5]; 88.3% in experiment [7]. In addition, the results for the growth in experiment [8], in [10] and in [9] were 42.2%, 17.1% and 22.4%, respectively.

On to `O=C(NC(=S)N1CCN(c2ncnc3c2cnn3-c2ccccc2)CC1)c1ccc(Cl)cc1`, for which the growth in experiment [1] is 13.9%; in [2], 69.1%; in experiment [3], 38.3%; in experiment [4], 83.8%; in experiment [5], 16.5%; in experiment [7] it was 70.9%. For the same compound, the growth in [8] was 48.1%; in [10] it was 32.7%; in [9], 28.1%.

`COc1ccc(CN2[C@@H](C(=O)NCc3ccc(C(=O)NO)cc3)Cc3c([nH]c4ccccc34)[C@@H]2C)cc1`: the growth in experiment [1] was 14.5%; in experiment [2], 20.1%; in [3], 27.9%; in experiment [5], 40.1%; in [6], -8.39% (active); in [7], 12.4%. The growth in experiment [8] was 11.1%; in [10], -5.59% (active); in experiment [9], 68.8%.

Regarding `COc1ccc(C(=O)NC(=S)N2CCN(c3ncnc4c3cnn4-c3ccccc3)CC2)cc1`, the growth in [1] was 12.3%; in experiment [2] it was 72.6%; in experiment [3], 51.3%; in experiment [4], 79.3%; in experiment [5], 54.1%; in [7], 66.4%. In addition, the values for the growth in experiment [8], in experiment [10] and in [9] were 83.1%, 51% and 61.7%, respectively.

As to `COc1ccc(-c2nc(Nc3ccccc3S(N)(=O)=O)c3ccccc3n2)cc1`, the growth in [1] is 23%; in [2], 14.9%; in experiment [3] it was -27% (active); in [4], 48%; in [5], 32.7%; in experiment [7] it was 43.4%. The growth is -20.6% (active) in [8], 42.8% in experiment [10] and 18% in experiment [9].

`CC(=O)Nc1ccc(-c2cn(-c3cccc(C(=O)Nc4ccc(Cl)c(C(F)(F)F)c4)c3)nn2)cn1`: the growth in [1] is 16.1%; in experiment [2], 16.2%; in experiment [3] it was -32.7% (active); in [4], -17.8% (active); in experiment [5], -74.9% (active); in experiment [7], -54% (active). In addition, the results for the growth in experiment [8], in [10] and in [9] were -75.9% (active), -12% (active) and 41.6%, respectively.

With `CCCn1c(=O)c2[nH]c(-c3ccc(OCc4nc5ccc(C#N)cc5[nH]4)cc3)nc2n(CCC)c1=O`, the growth in experiment [1] was 59.5%; in experiment [2], 68.9%; in experiment [3] it was 66.3%; in experiment [5] it was 78.9%; in [6] it was 85.5%; in [7] it was 62.2%. In addition, the growth is 68% in [8], 40% in experiment [10] and 97.1% in experiment [9].

Take `COc1ccc(OC)c(/C=N/NC(=O)c2ccc3nc(-c4ccc(Cl)cc4)[nH]c3c2)c1`: the growth in experiment [1] is 68.6%; in experiment [2], 37.7%; in experiment [3] it was 82.8%; in [4], 104%; in experiment [5], 61.1%; in experiment [7], 92.2%. The growth was 89.2% in [8], 51.2% in experiment [10] and 88.8% in [9].

With `Cc1cc(=O)oc2cc(OCCCCOc3ccc(/C=C/C(=O)Nc4ccccc4[N+](=O)[O-])cc3)ccc12`, the growth in [1] was 88%; in [2] it was 108%; in experiment [3], 111%; in experiment [4], 108%; in experiment [5], 109%; in [7] it was 106%. Further, the figures for the growth in experiment [8], in experiment [10] and in [9] were 128%, 111% and 115%, respectively.

Take `CCCSc1nc(NC2CC2)c(C#N)c(-c2ccc(OC)cc2)n1`: the growth in experiment [1] was 98.4%; in experiment [2], 96.6%; in experiment [3], 69.2%; in [5], 84.5%; in experiment [6], 115%; in experiment [7], 108%. Besides, the growth in experiment [8] was 93.5%; in [10], 105%; in experiment [9] it was 68.7%.

For the compound `OCCNc1oc(-c2ccccc2)nc1[P+](c1ccccc1)(c1ccccc1)c1ccccc1`, the growth in [1] is 1.42% (active); in experiment [2] it was 3.91% (active); in experiment [3], 7.35% (active); in experiment [5] it was 10.2%; in [6], -3.42% (active); in experiment [7], -12.9% (active). The values for the growth in experiment [8], in experiment [10] and in experiment [9] were -9.22% (active), -3.9% (active) and 99%, respectively.

For `O=C(CSc1nnc(-c2ccc3nc(-c4ccccc4)[nH]c3c2)o1)Nc1ccc(Cl)cc1`, the growth in experiment [1] was 29.1%; in [2] it was 29.6%; in [3] it was 21.2%; in experiment [4], 65.1%; in experiment [5] it was 61.9%; in [7] it was 52.6%. For the same compound, the growth is 62.9% in experiment [8], 16.7% in [10] and 38.5% in experiment [9].

For `O=c1[nH]c2ccccc2cc1CSc1ccc(Nc2nccc(-c3ccc(Cl)cc3)n2)cc1`, the growth in experiment [1] was 59.2%; in experiment [2], 21.2%; in experiment [3] it was -52.9% (active); in experiment [5], -76.8% (active); in experiment [6], -15.1% (active); in [7] it was 11%. The growth is -73.9% (active) in [8], -22.1% (active) in experiment [10] and -39% (active) in [9].

In the case of `N#Cc1c(NC(=O)c2ccc(C(F)(F)F)cc2)sc2c1CCC(=O)C2`, the growth in experiment [1] was 11.3%; in experiment [2], 7.34% (active); in [3], -32.3% (active); in [4], -80.6% (active); in experiment [5], -24.6% (active); in experiment [6], -54.1% (active). Moreover, the growth in experiment [7] is -79.3% (active); in [8], -92.9% (active); in [9] it was -44.8% (active).

Regarding `CC(C)C1=C[C@@]23CC[C@@H]4[C@](C)(CCC[C@]4(C)C(=O)NCc4ccccc4)[C@H]2C[C@@H]1[C@H]1C(=O)CCC(=O)[C@H]13`, the growth in [1] is 44.4%; in experiment [2], 40.4%; in experiment [3], 75.1%; in experiment [4], 83.8%; in experiment [5], 47.3%; in [6], 105%. Further, the growth in [7] was 90.6%; in experiment [8], 86.9%; in experiment [9], 74%.

For `Cc1ccc(-c2nc(Nc3ccc(S(N)(=O)=O)cc3)c3ccccc3n2)cc1`, the growth in experiment [1] was 14.6%; in experiment [2], 29.2%; in experiment [3] it was 63.2%; in experiment [4] it was 68.9%; in experiment [5] it was 61.7%; in experiment [7], 66.7%. Further, the growth in experiment [8] was 61.9%; in experiment [10], 90.1%; in [9] it was 54.7%.
